Measured values from PubChem BioAssay AID1159580 (chemical genetic matrix, 2015).
The whole screen tested about 5,500 compounds, of which about 2,000 (36%) were called active. Not shown: some 18% with an inconclusive outcome. No stated cut-off is given here; in the data, active means normalized growth mostly below about 0.91 (no sharp cut-off); inconclusive means no clear call, values can overlap the other calls; inactive means mostly above about 0.92. The list shows a part of the results.

Assay: chemical genetic growth profiling, strain panel (AID 1159580);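 further: tested at 20 µM; growth read once vehicle control cultures reached saturation at 30 °C; 1 = growth at the plate median or of vehicle wells; lower values mean less growth of the strain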
Conditions: growth OD

Measured: normalized growth

C1CCC(C(CC2CCCCN2)C2CCCCC2)CC1 (centres undefined)
active: S. cerevisiae deletion strains, locus YJR075W, strain HOC1, active compounds read low 0.606 | S. cerevisiae deletion strains, locus YKL190W, strain CNB1, active compounds read low 0.143 | S. cerevisiae deletion strains, locus YKR001C, strain vps1, active compounds read low 0.0792 | S. cerevisiae deletion strains, locus YLR039C, strain RIC1, active compounds read low 0.247 | S. cerevisiae deletion strains, locus YLR058C, strain SHM2, active compounds read low 0.703 | S. cerevisiae deletion strains, locus YLR262C, strain YPT6, active compounds read low 0.151 | S. cerevisiae deletion strains, locus YLR268W, strain sec22, active compounds read low 0.605 | S. cerevisiae deletion strains, locus YLR320W, strain mms22, active compounds read low 0.862 | S. cerevisiae deletion strains, locus YLR330W, strain CHS5, active compounds read low 0.381 | S. cerevisiae deletion strains, locus YLR342W, strain FKS1 (second series), active compounds read low 0.167 | S. cerevisiae deletion strains, locus YLR371W, strain rom2, active compounds read low 0.266 | S. cerevisiae deletion strains, locus YLR418C, strain cdc73, active compounds read low 0.423 | S. cerevisiae deletion strains, locus YML016C, strain PPZ1, active compounds read low 0.363 | S. cerevisiae deletion strains, locus YML032C, strain rad52, active compounds read low 0.877 | S. cerevisiae deletion strains, locus YMR058W, strain fet3, active compounds read low 0.853 | S. cerevisiae deletion strains, locus YMR223W, strain ubp8, active compounds read low 0.454 | S. cerevisiae deletion strains, locus YMR231W, strain pep5, active compounds read low 0.0752 | S. cerevisiae deletion strains, locus YMR263W, strain SAP30, active compounds read low 0.843 | S. cerevisiae deletion strains, locus YMR307W, strain GAS1, active compounds read low 0.174 | S. cerevisiae deletion strains, locus YNL067W, strain RPL9B, active compounds read low 0.793 | S. cerevisiae deletion strains, locus YNL233W, strain BNI4, active compounds read low 0.245 | S. cerevisiae deletion strains, locus YNL307C, strain MCK1, active compounds read low 0.267 | S. cerevisiae deletion strains, locus YNR052C, strain pop2, active compounds read low 0.14 | S. cerevisiae deletion strains, locus YOL006C, strain TOP1, active compounds read low 0.115 | S. cerevisiae deletion strains, locus YOR061W, strain CKA2, active compounds read low 0.114 | S. cerevisiae deletion strains, locus YOR069W, strain VPS5, active compounds read low 0.906 | S. cerevisiae deletion strains, locus YOR106W, strain vam3, active compounds read low 0.458 | S. cerevisiae deletion strains, locus YOR136W, strain idh2, active compounds read low 0.77 | S. cerevisiae deletion strains, locus YOR184W, strain ser1, active compounds read low 0.608 | S. cerevisiae deletion strains, locus YOR270C, strain vph1, active compounds read low 0.452 | S. cerevisiae deletion strains, locus YPL051W, strain arl3, active compounds read low 0.886 | S. cerevisiae deletion strains, locus YPL055C, strain LGE1, active compounds read low 0.4 | S. cerevisiae deletion strains, locus YPR163C, strain tif3, active compounds read low 0.0807 | S. cerevisiae deletion strains, locus YPR167C, strain met16, active compounds read low 0.844 | S. cerevisiae deletion strains, strain wtn01, active compounds read low 0.317 | S. cerevisiae strains, strain wild type, active compounds read low 0.314
inactive: S. cerevisiae deletion strains, locus YJR066W, strain TOR1, active compounds read low 0.973 | S. cerevisiae deletion strains, locus YKL009W, strain mrt4, active compounds read low 1 | S. cerevisiae deletion strains, locus YKL068W, active compounds read low 1.01 | S. cerevisiae deletion strains, locus YKL085W, strain MDH1 (second series), active compounds read low 0.996 | S. cerevisiae deletion strains, locus YKL085W, strain MDH1, active compounds read low 0.996 | S. cerevisiae deletion strains, locus YKL160W, strain elf1, active compounds read low 0.952 | S. cerevisiae deletion strains, locus YKR026C, strain gcn3, active compounds read low 0.988 | S. cerevisiae deletion strains, locus YKR091W, strain srl3, active compounds read low 0.989 | S. cerevisiae deletion strains, locus YLL001W, strain dnm1, active compounds read low 0.992 | S. cerevisiae deletion strains, locus YLL026W, active compounds read low 0.985 | S. cerevisiae deletion strains, locus YLL041C, strain sdh2, active compounds read low 0.967 | S. cerevisiae deletion strains, locus YLR027C, strain aat2, active compounds read low 0.977 | S. cerevisiae deletion strains, locus YLR102C, strain apc9, active compounds read low 1.01 | S. cerevisiae deletion strains, locus YLR113W, strain HOG1, active compounds read low 1.02 | S. cerevisiae deletion strains, locus YLR221C, strain rsa3, active compounds read low 0.98 | S. cerevisiae deletion strains, locus YLR258W, strain gsy2, active compounds read low 0.99 | S. cerevisiae deletion strains, locus YLR262C, strain YPT6 (second series), active compounds read low 1.08 | S. cerevisiae deletion strains, locus YLR342W, strain FKS1, active compounds read low 0.981 | S. cerevisiae deletion strains, locus YLR357W, strain rsc2, active compounds read low 0.963 | S. cerevisiae deletion strains, locus YLR370C, strain arc18, active compounds read low 0.981 | S. cerevisiae deletion strains, locus YLR384C, strain iki3, active compounds read low 0.972 | S. cerevisiae deletion strains, locus YML120C, strain ndi1, active compounds read low 0.973 | S. cerevisiae deletion strains, locus YML124C, strain tub3, active compounds read low 0.954 | S. cerevisiae deletion strains, locus YMR078C, strain ctf18, active compounds read low 1.02 | S. cerevisiae deletion strains, locus YMR125W, strain sto1, active compounds read low 0.897 | S. cerevisiae deletion strains, locus YMR129W, active compounds read low 0.972 | S. cerevisiae deletion strains, locus YMR205C, strain PFK2, active compounds read low 0.93 | S. cerevisiae deletion strains, locus YNL071W, strain lat1, active compounds read low 0.975 | S. cerevisiae deletion strains, locus YNL183C, strain NPR1, active compounds read low 0.976 | S. cerevisiae deletion strains, locus YNL209W, strain ssb2, active compounds read low 0.974 | S. cerevisiae deletion strains, locus YNL248C, strain rpa49, active compounds read low 0.926 | S. cerevisiae deletion strains, locus YNL250W, strain rad50, active compounds read low 1.01 | S. cerevisiae deletion strains, locus YNL271C, strain bni1, active compounds read low 1.01 | S. cerevisiae deletion strains, locus YNL298W, strain CLA4, active compounds read low 1.01 | S. cerevisiae deletion strains, locus YNL322C, strain KRE1 (second series), active compounds read low 0.975 | S. cerevisiae deletion strains, locus YNR049C, strain mso1, active compounds read low 0.99 | S. cerevisiae deletion strains, locus YOL147C, strain pex11, active compounds read low 0.941 | S. cerevisiae deletion strains, locus YOR001W, strain rrp6, active compounds read low 0.893 | S. cerevisiae deletion strains, locus YOR070C, strain gyp1, active compounds read low 0.979 | S. cerevisiae deletion strains, locus YOR080W, strain dia2, active compounds read low 0.988 | S. cerevisiae deletion strains, locus YOR083W, strain WHI5, active compounds read low 0.94 | S. cerevisiae deletion strains, locus YOR144C, strain elg1, active compounds read low 1.02 | S. cerevisiae deletion strains, locus YOR231W, strain MKK1, active compounds read low 1.02 | S. cerevisiae deletion strains, locus YOR265W, strain rbl2, active compounds read low 0.979 | S. cerevisiae deletion strains, locus YOR290C, strain snf2, active compounds read low 0.869 | S. cerevisiae deletion strains, locus YOR316C, strain cot1, active compounds read low 0.97 | S. cerevisiae deletion strains, locus YPL078C, strain atp4, active compounds read low 0.973 | S. cerevisiae deletion strains, locus YPL106C, strain sse1, active compounds read low 0.984 | S. cerevisiae deletion strains, locus YPL240C, strain hsp82, active compounds read low 0.98 | S. cerevisiae deletion strains, locus YPL241C, strain CIN2, active compounds read low 0.93 | S. cerevisiae deletion strains, locus YPL256C, strain CLN2, active compounds read low 1.02 | S. cerevisiae deletion strains, locus YPR119W, strain clb2, active compounds read low 0.935 | S. cerevisiae deletion strains, locus YPR141C, strain kar3, active compounds read low 1.03
